# PubChem BioAssay AID588335 (The Scripps Research Institute Molecular Screening Center, 2011)
# Among all 360,000 compounds or so, about 4,500 (1.2%) were called active. This excerpt belongs to a sample that is enriched for actives. A number with no mark means an inactive call. Rule as the data show it: active = inhibition above about 30%; inactive = the rest.
# Assay: GDH-TPI coupling enzyme inhibitors, primary screen, artefact control for M. tuberculosis FBA inhibitor project, biochemical, absorbance, full deck (AID 588335);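 also: 0% = DMSO wells and 100% = wells lacking the enzyme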
# Conditions: GDH-TPI coupled enzyme counterscreen, NADH absorbance; at 4.8 µM; stronger effect = higher value
row,Compound,inhibition
1,CN1CCN(C(=O)CCc2ncc(C(F)(F)F)cc2Cl)CC1,-4.79%
2,COC(=O)c1sc2[nH]c(=S)n(N)c(=O)c2c1C,31.6% (active)
3,O=C(c1ccc(Cn2cc([N+](=O)[O-])cn2)o1)N1CCCC1,-17.2%
4,Cc1c(C(=O)NCCCc2ccccc2)cccc1[N+](=O)[O-],10%
5,COc1ccc(CNC(=O)c2ccc(Br)s2)cc1OC,-1.03%
6,O=C(Nc1ccccc1C(=O)O)c1cc(S(=O)(=O)N2CCCCC2)cs1,-4.43%
7,O=C(Cc1ccsc1)N1CCN(S(=O)(=O)c2cc(C(F)(F)F)cc(C(F)(F)F)c2)CC1,6.47%
8,CCc1ccc(-c2cc3c(=O)n(CC(=O)NCCCN4CCN(Cc5ccccc5)CC4)nc(C)n3n2)cc1,5.56%
9,Cc1ccc(C(=O)N/C(=C\c2cn(S(=O)(=O)N(C)C)c3ccccc23)C(=O)N2CCCC2)cc1,-3.45%
10,CC1CCN(C2=NC(=O)/C(=C/c3cn[nH]c3-c3ccccc3)S2)CC1,33.8% (active)
11,O=C(NC1CCCCC1)C1CCC(CNS(=O)(=O)c2ccccc2)CC1 (stereo not given),-8.09%
12,Cn1nccc1/C=N\NC(=O)c1ccc(Cl)cc1,-10.2%
13,CC(C)Oc1ccc(C2NC(=O)NC2=O)cc1 (stereo not given),1.41%
14,COC(=O)C1=NN(c2ccccc2)C2C(=O)N(c3ccccc3OC)C(=O)C12 (stereo not given),21%
15,COc1ccc(CC(=O)Nc2cc(S(=O)(=O)N3CCCCC3)ccc2N2CCN(C)CC2)cc1,-4.44%
16,CC1CCc2c(sc(NC(=O)c3ccc(Cn4cc(Br)cn4)o3)c2C(N)=O)C1 (stereo not given),7.5%
17,CCN(CC)CC(=O)Nc1nn(-c2ccccc2)nc1C(N)=O,-4.59%
18,Cn1c(CC(=O)NNC(=O)c2ccccc2F)nc2ccccc21,-6.69%
19,COc1cccc(CNC(=O)COc2cc(O)c3c(c2)OC(C)(C)CC3=O)c1,0%
20,Cc1cc([N+](=O)[O-])c(-c2ccc(/C=N/n3cnnc3)o2)cc1Cl,34.8% (active)
21,CCCCSc1[nH]c(=O)c(C(=O)OCC)cc1C#N,36.1% (active)
22,Cc1cc(Br)ccc1NC(=S)NC1CCCC1,13.7%
23,O=C(N/N=C/c1ccsc1)c1cc(O)cc(O)c1,4.09%
24,O=C(NCc1cccnc1)c1cccnc1Sc1ccc(Cl)cc1,-0.62%

row,Compound,inhibition
1,COc1ccccc1C(=O)NC(=S)Nc1ccc(N2CCOCC2)cc1,19.6%
2,O=C(COC(=O)c1ccc(O)cc1O)c1ccc2c(c1)OCCO2,-0.63%
3,COc1ccc(/C=N/Nc2nc3ccccc3o2)cc1OC,44.1% (active)
4,Cc1ccccc1-n1cc(CNC(=O)CC2C(=O)NCCN2C/C=C/c2ccccc2)cn1 (stereo not given),-1.22%
5,O=C(O)c1ccc(NN=CC2=C(N3CCOCC3)/C(=C/c3ccccc3)CC2)cc1,22.9%
6,CN1CCN(C(=O)c2ccc(-c3ccc(Br)cc3)o2)CC1,3.5%
7,CC(=NNC(=O)c1ccncc1)c1ccc(Cl)c(Cl)c1,0.88%
8,COc1ccc(/C=C/C(=O)OCC(=O)NC2CCCCCC2)cc1OC,27.3%
9,CCCCc1cc(=O)oc2cc(C)cc(OCc3nn[nH]n3)c12,22%
10,O=C(CCS(=O)(=O)c1cccc2nsnc12)N1CCN(c2ccccc2F)CC1,19.6%
11,COc1ccc2[nH]c3c(c2c1)CCN1C(=O)C(CC(=O)NCc2cccc(C(F)(F)F)c2)C[C@H](C(=O)N2CCOCC2)[C@@]31C (stereo not given in full),-0.94%
12,COc1cc(/C=C/C(=O)Nc2ccc(OC)c(S(=O)(=O)N3CCOCC3)c2)ccc1OCC#N,34.9% (active)
13,CCOc1ccc(CN(C)C(=O)c2ccc(=O)[nH]c2)cc1,1.51%
14,Cc1cc2c(cc1C)NC(c1ccccn1)C1=C(CC(C)(C)CC1=O)N2 (stereo not given),29.6%
15,C=CCOc1ccc(/C=N/n2cncn2)cc1OC,19.5%
16,CCCCNC(=O)CSc1nc2n[nH]c(C)c2c(=N)n1-c1cccc(Cl)c1C,33.5% (active)
17,Cc1cc(C(=O)N/N=C/c2ccc(O)c([N+](=O)[O-])c2)c(C)n1-c1ccc(F)cc1,51.7% (active)
18,Cc1nc(Cl)cc(N/N=C/c2ccccc2)n1,39.2% (active)
19,CCOC(=O)C=Cc1ccc(C(=O)OCC)[nH]1,46.3% (active)
20,Cc1noc(C)c1CSc1nc2cc(S(=O)(=O)N3CCOCC3)ccc2o1,0%
21,Cn1c(SCC(=O)Nc2ccc(N3CCOCC3)cc2)nnc1C(F)(F)F,2.16%
22,Cc1nc2ccc(S(=O)(=O)N(C)CC(=O)NC(C)c3ccccc3)cc2s1 (stereo not given),14.8%
23,CC(Oc1ccccc1[N+](=O)[O-])C(=O)N/N=C/c1ccoc1 (stereo not given),5.72%
24,C[C@H]1CN([C@@H](C)CO)C(=O)CCCn2cc(nn2)CO[C@@H]1CN(C)S(=O)(=O)c1ccc(-c2ccccc2)cc1,5.15%

row,Compound,inhibition
1,Cc1[nH]n(C)c(=O)c1C(=O)c1c(-c2c(Cl)cccc2Cl)noc1C,10.3%
2,O=C(OCCN1C(=O)c2ccccc2C1=O)[C@@H]1CC(O)CN1S(=O)(=O)c1ccccc1[N+](=O)[O-] (stereo not given in full),3.16%
3,Cc1cc(/C=N/n2cnnc2)c(C)n1-c1ccc2ncccc2c1,15%
4,Cn1c(=O)c2c(-c3cccc(Br)c3)c(C#N)c(N)nc2n(C)c1=O,32.1% (active)
5,Cc1ccc(C(=O)N/N=C\c2cc(Br)c(Br)o2)cn1,9.96%
6,O=C(Cc1c(F)cccc1Cl)N1CCN(C(=O)c2ccco2)CC1,-4.08%
7,COc1ccccc1-c1cnn2c(N3CCOCC3)cc(C)nc12,8.82%
8,O=C(CNC(=O)c1ccccc1)NCC(=O)OCc1ccc(Cl)cc1,4.85%
9,COCCN1C(=O)C(=O)/C(=C(/O)c2ccc(S(=O)(=O)N3CCCCC3)cc2)C1c1ccc(OC)c(OC)c1 (stereo not given),33.3% (active)
10,COc1ccccc1/C=C/C=N/NC(=O)CN1CCN(Cc2ccccc2)CC1,49.7% (active)
11,CCCCN(CCCC)CCCNC(=O)CN1C(=O)COc2ccc(S(=O)(=O)N3CCC(C)CC3)cc21,5.17%
12,O=C(CSc1nc(-c2ccco2)cc(C(F)(F)F)n1)N1CCc2ccccc2C1,10.9%
13,COC(=O)C1(C)CC1(c1ccccc1)c1ccccc1 (stereo not given),4.61%
14,CC(C)(C)C(=O)c1cnc(Nc2ccccc2)s1,35.6% (active)
15,CC(=O)c1ccc(N2CCN(C(=O)C3CCN(S(=O)(=O)c4ccc5c(c4)CC(C)N5C(=O)C4CC4)CC3)CC2)cc1 (stereo not given),23.5%
16,CCOc1ccc2ccccc2c1/C=N/NC(=O)c1c(C)cc(C)[nH]c1=O,11.8%
17,Cc1ccc(C(=O)NCC(c2cccs2)N(C)C)cc1S(=O)(=O)N1CCOCC1 (stereo not given),3.9%
18,Cc1ccc(CNC(=O)CCNC(=O)Cn2ccc3ccccc3c2=O)cc1,7.19%
19,O=C(C1CCCO1)N1CCC(c2nc3ccccc3[nH]2)CC1 (stereo not given),-7.92%
20,COc1ccc(C(=O)CSc2n[nH]c(N)n2)cc1,4%
21,C=CC(COCc1ccccc1)N(Cc1ccccc1)S(=O)(=O)c1ccccc1Br (stereo not given),9.24%
22,COc1ccc(OC)c(NC(=O)C2(C)CCN2C(=O)Cc2ccccc2)c1 (stereo not given),7.08%
23,O=C(COC(=O)c1ccccc1C(=O)c1ccccc1)c1ccco1,-5.13%
24,CSc1ccc(/C=C2\NC(=O)NC2=O)cc1,27.3%

row,Compound,inhibition
1,COc1cc(OC)cc(-c2c(-c3cccs3)c3cc(-c4ccc(OC)nc4)ccc3n2C)c1,23.8%
2,O=C(OCC(=O)N1CCCCCC1)c1cnc(Cl)c(Cl)c1,-4.78%
3,COc1ccc(NC2=CC(=S)NC(C)(C)C2)cc1,31.3% (active)
4,COc1ccc(CCNC(=S)N2CCN(S(=O)(=O)c3ccc(F)cc3)CC2)cc1,1.03%
5,Cc1cc[n+](-c2[nH]c(=O)sc2/C=N/NC(=O)c2ccccc2[O-])cc1C,30.5%
6,Cc1ccc(S(=O)(=O)NCc2cn3ccsc3n2)c(C)c1,7.83%
7,CC(C)=N/N=C1/NC(=O)C(Cc2ccccc2)S1 (stereo not given),1.52%
8,O=C(CNS(=O)(=O)c1ccc2c(c1)OCCCO2)N1CCN(c2ccc(F)cc2)CC1,6.99%
9,O=C(CN1C(=O)S/C(=C\c2ccccc2Cl)C1=O)NC1C=CS(=O)(=O)C1 (stereo not given),35.4% (active)
10,O=C(CNC(=O)c1cccnc1)N/N=C/c1cc(Br)c(O)c(Br)c1,42% (active)
11,CN(Cc1c(F)cccc1Cl)C(=O)COC(=O)Cn1cnc2ccccc2c1=O,7.14%
12,O=C(Nc1cccc(F)c1)[C@@H]1CCCN1,-7.69%
13,CSc1ccc(/C=C/C(=O)NC23CC4CC(CC(C4)C2)C3)cc1,14.4%
14,CCOC(=O)N1CCC(NC(=O)C(C)n2c3ccccc3c3cnn(C)c(=O)c32)CC1 (stereo not given),1.24%
15,O=C(Nc1nnc(S(=O)(=O)N2CCCCCC2)s1)c1cccc(Br)c1,16.8%
16,CC(C)(C)CC(C)(C)NCC(O)COCCOc1ccc(Br)cc1 (stereo not given),-7.87%
17,CC1(C)CC(=O)C/C(=N\NC(=O)c2cccs2)C1,17.8%
18,Cc1cccc(C)c1NC(=O)CNC(=O)c1ccc(N2CCOCC2)c([N+](=O)[O-])c1,1.79%
19,COc1ccc(-c2cc(=O)c3c(O)cc(O[C@@H]4O[C@H](CO[C@@H]5O[C@@H](C)[C@H](O)[C@@H](O)[C@H]5O)[C@@H](O)[C@H](O)[C@H]4O)cc3o2)cc1O,37.8% (active)
20,COc1ccc(NC(=O)N(C)C[C@H]2Oc3ncc(C#C[C@@H](C)O)cc3C(=O)N([C@H](C)CO)C[C@H]2C)cc1,1.42%
21,Cc1c(NC(=O)C(=O)N/N=C/c2cccs2)c(=O)n(-c2ccccc2)n1C,6.43%
22,CC(C)CN(C(=O)COC(=O)c1ccc2ccccc2c1)c1c(N)n(Cc2ccccc2)c(=O)[nH]c1=O,2.15%
23,Cc1ccc(C)c(N2CCN(C(=O)CCc3nc(-c4cccc(C(F)(F)F)c4)no3)CC2)c1,0%
